# Measured values as given in article PMC7862700, “An all-to-all approach to the identification of sequence-specific readers for epigenetic DNA modifications on cytosine”.
# Key:
# Assay in all cases: DAPPL (digital affinity profiling via proximity ligation, sequencing); 10 mM Tris-HCl pH 7.5, 50 mM NaCl, 1 mM DTT, 4% glycerol, room temperature, 30 min; GST-TFs on glutathione beads, 16-mer random dsDNA library, 0.1% formaldehyde crosslink after washing; high values mean tight binding
# [1] = target: T1, FEV (Homo sapiens, UniProt Q99581 1-238); settings: protein: recombinant; tags: N-terminal GST; dsDNA, one strand shown
# T1 sequence: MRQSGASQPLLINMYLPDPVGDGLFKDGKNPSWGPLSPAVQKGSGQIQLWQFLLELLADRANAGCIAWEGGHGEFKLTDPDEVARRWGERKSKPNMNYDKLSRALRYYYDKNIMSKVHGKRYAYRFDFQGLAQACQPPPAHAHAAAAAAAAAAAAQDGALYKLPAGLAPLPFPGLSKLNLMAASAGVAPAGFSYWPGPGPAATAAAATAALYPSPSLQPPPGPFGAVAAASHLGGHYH
# In short: (§1)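 Pools were built from human transcription factors expressed in yeast as GST fusions, captured on glutathione beads and DNA-barcoded, along with a tag-only sample. Incubation with 200 nmole of a 16-mer random double-stranded DNA library lasted 30 min at room temperature in Tris/NaCl/DTT/glycerol buffer, and was followed by washing, 0.1% formaldehyde crosslinking, proximity ligation, PCR amplification and Illumina NextSeq500 sequencing. Binding signal is the quotient of each hexamer's read frequency for a factor and its frequency for the tag-only sample.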
# [2] = target: ETV5 (Homo sapiens, UniProt P41161 1-510); settings: protein: recombinant; tags: N-terminal GST; dsDNA, one strand shown
# ETV5, sequence (P41161 whole entry): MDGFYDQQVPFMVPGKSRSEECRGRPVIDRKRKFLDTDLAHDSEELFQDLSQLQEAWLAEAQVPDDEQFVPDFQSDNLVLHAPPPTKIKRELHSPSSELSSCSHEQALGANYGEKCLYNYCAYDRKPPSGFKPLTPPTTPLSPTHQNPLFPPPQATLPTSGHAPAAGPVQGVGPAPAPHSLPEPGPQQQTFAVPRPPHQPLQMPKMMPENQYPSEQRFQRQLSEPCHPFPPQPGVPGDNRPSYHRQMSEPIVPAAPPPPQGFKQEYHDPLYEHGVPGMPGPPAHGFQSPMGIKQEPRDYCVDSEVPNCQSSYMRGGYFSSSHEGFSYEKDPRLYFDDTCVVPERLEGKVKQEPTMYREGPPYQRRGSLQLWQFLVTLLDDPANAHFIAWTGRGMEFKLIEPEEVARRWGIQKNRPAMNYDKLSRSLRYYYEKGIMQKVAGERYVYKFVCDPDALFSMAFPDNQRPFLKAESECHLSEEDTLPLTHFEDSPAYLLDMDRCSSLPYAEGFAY
# In short: as §1
# [3] = target: HSF1 (Homo sapiens, UniProt Q00613 1-529); settings: protein: recombinant; tags: N-terminal GST; chain copies: 3; dsDNA, one strand shown
# HSF1, sequence (Q00613 whole entry): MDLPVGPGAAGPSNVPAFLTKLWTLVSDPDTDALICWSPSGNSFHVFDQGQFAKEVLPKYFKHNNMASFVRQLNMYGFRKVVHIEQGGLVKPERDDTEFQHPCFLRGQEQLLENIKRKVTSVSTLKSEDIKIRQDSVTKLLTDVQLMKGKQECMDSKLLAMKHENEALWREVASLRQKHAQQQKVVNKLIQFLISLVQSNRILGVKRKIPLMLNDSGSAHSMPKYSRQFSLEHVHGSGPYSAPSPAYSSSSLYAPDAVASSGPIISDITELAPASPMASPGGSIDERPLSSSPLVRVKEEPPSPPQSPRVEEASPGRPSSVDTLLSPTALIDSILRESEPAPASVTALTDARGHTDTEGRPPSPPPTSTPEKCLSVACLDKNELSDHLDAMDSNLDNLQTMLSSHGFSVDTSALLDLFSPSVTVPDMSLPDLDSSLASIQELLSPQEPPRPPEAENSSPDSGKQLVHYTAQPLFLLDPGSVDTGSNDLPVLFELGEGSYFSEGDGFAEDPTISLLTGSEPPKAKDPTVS
# In short: as §1
# [4] = target: T2, SPIC (Homo sapiens, UniProt Q8N5J4 1-248); settings: protein: recombinant; tags: N-terminal GST; dsDNA, one strand shown
# T2 sequence: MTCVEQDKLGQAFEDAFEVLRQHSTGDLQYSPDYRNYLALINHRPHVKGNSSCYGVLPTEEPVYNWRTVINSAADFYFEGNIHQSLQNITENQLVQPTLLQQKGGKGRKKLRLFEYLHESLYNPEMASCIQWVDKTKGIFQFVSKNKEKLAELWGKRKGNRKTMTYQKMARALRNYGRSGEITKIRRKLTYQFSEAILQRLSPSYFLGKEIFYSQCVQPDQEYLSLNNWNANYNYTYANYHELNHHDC
# In short: as §1
# [5] = target: ELF4 (Homo sapiens, UniProt Q99607 1-663); settings: protein: recombinant; tags: N-terminal GST; dsDNA, one strand shown
# ELF4, sequence (Q99607 whole entry): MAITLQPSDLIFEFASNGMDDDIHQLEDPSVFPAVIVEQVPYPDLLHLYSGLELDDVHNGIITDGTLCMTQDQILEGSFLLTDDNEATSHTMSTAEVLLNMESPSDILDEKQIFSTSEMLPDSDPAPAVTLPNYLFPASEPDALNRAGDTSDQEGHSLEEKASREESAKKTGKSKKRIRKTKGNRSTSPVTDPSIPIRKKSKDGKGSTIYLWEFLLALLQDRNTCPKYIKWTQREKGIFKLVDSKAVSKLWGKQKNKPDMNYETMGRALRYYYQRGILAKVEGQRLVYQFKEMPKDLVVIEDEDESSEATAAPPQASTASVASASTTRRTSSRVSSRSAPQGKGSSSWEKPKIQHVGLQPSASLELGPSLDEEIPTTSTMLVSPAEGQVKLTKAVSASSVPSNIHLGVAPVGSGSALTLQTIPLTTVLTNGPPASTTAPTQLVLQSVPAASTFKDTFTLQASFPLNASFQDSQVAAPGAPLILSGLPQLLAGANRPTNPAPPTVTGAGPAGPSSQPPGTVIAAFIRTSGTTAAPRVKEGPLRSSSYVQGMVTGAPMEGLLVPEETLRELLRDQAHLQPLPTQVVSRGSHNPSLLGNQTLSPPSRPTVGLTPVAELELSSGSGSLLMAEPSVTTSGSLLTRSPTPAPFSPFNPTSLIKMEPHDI
# In short: as §1
# [6] = target: T3, ELK4 (Homo sapiens, UniProt P28324-2 1-405); settings: protein: recombinant; tags: N-terminal GST; dsDNA, one strand shown
# T3 sequence: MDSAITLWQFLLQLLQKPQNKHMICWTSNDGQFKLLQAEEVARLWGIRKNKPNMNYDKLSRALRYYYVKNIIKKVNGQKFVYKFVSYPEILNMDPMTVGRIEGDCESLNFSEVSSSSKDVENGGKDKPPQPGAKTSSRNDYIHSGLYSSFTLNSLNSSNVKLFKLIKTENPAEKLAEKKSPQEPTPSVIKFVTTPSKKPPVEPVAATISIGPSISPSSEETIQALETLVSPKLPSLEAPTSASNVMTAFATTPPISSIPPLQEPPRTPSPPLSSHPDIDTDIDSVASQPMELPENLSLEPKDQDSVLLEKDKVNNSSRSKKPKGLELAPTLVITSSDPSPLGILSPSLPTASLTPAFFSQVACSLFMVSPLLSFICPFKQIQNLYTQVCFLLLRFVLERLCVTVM
# In short: as §1
# [7] = target: T4, ETV2 (Homo sapiens, UniProt O00321 1-342); settings: protein: recombinant; tags: N-terminal GST; dsDNA, one strand shown
# T4 sequence: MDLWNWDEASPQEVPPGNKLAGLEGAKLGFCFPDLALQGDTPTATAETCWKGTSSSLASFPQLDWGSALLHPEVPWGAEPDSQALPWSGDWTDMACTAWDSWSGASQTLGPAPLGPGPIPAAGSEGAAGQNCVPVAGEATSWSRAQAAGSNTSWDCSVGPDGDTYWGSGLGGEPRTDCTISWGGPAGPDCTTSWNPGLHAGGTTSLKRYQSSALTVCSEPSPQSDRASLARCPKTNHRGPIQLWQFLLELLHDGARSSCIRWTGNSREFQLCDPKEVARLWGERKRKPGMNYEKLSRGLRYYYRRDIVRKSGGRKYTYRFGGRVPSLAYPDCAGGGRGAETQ
# In short: as §1
# [8] = target: T5, ELF3 (Homo sapiens, UniProt P78545 1-371); settings: protein: recombinant; tags: N-terminal GST; dsDNA, one strand shown
# T5 sequence: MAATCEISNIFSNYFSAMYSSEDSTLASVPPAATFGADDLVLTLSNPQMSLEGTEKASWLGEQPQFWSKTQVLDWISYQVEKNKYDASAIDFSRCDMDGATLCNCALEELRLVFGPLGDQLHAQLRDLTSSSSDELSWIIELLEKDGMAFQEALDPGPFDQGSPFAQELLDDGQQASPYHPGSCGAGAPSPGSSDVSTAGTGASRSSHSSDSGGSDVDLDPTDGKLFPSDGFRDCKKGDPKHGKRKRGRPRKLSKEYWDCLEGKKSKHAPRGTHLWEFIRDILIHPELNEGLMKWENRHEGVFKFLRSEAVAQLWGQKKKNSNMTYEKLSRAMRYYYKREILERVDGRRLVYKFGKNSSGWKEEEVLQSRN
# In short: as §1
# [9] = target: CRX (Homo sapiens, UniProt O43186 1-299); settings: protein: recombinant; tags: N-terminal GST; dsDNA, one strand shown
# CRX, sequence (O43186 whole entry): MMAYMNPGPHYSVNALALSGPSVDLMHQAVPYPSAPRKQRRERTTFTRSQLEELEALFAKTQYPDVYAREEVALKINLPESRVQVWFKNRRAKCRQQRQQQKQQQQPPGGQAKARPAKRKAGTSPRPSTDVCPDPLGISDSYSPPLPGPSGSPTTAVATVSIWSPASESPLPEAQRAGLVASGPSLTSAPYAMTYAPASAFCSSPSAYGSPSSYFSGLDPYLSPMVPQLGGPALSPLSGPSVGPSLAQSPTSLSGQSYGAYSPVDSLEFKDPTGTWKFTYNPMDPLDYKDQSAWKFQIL
# In short: as §1
# [10] = target: ETV1 (Homo sapiens, UniProt P50549 1-477); settings: protein: recombinant; tags: N-terminal GST; dsDNA, one strand shown
# ETV1, sequence (P50549 whole entry): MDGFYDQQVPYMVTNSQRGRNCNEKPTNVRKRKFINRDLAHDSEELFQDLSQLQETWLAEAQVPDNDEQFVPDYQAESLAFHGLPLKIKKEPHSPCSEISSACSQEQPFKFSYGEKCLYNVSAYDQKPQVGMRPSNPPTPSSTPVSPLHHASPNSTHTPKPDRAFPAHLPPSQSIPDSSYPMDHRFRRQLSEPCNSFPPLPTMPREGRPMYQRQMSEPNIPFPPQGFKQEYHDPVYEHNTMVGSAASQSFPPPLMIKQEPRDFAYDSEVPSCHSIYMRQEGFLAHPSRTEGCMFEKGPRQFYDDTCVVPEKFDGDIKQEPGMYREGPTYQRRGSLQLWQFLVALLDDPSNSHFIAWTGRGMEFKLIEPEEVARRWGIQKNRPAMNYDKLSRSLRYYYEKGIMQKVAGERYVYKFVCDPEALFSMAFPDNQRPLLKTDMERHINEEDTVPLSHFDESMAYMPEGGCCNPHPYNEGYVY
# In short: as §1
# [11] = target: T6, ERF (Homo sapiens, UniProt P50548 1-548); settings: protein: recombinant; tags: N-terminal GST; dsDNA, one strand shown
# T6 sequence: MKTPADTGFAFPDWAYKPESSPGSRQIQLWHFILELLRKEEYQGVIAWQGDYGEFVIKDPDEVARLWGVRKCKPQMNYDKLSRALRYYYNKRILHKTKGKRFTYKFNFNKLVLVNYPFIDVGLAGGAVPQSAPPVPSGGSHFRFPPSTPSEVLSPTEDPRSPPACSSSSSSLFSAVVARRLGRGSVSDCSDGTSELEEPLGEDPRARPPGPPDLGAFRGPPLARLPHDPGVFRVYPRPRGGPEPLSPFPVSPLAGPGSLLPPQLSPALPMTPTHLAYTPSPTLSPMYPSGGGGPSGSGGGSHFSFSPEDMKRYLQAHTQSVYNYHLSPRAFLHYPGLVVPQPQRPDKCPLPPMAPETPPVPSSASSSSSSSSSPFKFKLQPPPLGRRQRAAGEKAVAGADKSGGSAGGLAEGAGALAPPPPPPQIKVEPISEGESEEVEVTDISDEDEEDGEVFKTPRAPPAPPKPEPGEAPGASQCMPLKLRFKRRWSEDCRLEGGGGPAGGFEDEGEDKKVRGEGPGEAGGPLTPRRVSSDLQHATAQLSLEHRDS
# In short: as §1
# [12] = target: T7, ETV3L (Homo sapiens, UniProt Q6ZN32 1-361); settings: protein: recombinant; tags: N-terminal GST; dsDNA, one strand shown
# T7 sequence: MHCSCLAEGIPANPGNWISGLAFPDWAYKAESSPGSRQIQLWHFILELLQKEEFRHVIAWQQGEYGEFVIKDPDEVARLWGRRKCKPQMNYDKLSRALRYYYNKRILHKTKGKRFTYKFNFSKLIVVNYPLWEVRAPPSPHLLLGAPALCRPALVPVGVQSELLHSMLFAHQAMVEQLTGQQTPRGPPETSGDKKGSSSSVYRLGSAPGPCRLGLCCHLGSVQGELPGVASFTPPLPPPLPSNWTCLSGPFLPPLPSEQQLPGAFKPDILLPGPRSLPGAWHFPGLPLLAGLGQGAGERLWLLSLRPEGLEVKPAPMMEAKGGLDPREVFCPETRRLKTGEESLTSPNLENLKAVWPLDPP
# In short: as §1
# [13] = target: T8, ETS2 (Homo sapiens, UniProt P15036 1-469); settings: protein: recombinant; tags: N-terminal GST; dsDNA, one strand shown
# T8 sequence: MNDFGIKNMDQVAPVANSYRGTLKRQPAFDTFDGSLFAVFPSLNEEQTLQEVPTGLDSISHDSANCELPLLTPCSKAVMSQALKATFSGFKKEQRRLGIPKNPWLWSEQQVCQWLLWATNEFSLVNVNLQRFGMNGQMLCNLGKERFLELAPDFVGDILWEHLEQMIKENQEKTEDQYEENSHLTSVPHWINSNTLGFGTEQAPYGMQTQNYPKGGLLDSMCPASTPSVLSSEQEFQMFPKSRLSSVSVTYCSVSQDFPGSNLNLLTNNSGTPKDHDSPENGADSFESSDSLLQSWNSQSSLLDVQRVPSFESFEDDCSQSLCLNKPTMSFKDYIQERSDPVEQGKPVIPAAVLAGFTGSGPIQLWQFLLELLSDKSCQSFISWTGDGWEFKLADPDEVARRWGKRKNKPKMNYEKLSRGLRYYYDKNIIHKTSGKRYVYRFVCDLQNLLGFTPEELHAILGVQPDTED
# In short: as §1
# [14] = target: T9, SPDEF (Homo sapiens, UniProt O95238 1-335); settings: protein: recombinant; tags: N-terminal GST; dsDNA, one strand shown
# T9 sequence: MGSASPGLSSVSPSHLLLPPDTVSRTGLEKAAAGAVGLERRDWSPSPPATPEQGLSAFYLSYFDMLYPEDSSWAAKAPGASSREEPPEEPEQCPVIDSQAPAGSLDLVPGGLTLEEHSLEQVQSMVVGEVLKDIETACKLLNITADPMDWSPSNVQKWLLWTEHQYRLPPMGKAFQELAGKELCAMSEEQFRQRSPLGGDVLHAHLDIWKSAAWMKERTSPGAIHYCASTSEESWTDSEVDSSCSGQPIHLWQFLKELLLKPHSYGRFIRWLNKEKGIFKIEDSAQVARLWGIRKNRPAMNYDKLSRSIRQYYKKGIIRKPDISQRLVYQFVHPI
# In short: as §1
# [15] = target: T10, ETV7 (Homo sapiens, UniProt Q9Y603 1-341); settings: protein: recombinant; tags: N-terminal GST; dsDNA, one strand shown
# T10 sequence: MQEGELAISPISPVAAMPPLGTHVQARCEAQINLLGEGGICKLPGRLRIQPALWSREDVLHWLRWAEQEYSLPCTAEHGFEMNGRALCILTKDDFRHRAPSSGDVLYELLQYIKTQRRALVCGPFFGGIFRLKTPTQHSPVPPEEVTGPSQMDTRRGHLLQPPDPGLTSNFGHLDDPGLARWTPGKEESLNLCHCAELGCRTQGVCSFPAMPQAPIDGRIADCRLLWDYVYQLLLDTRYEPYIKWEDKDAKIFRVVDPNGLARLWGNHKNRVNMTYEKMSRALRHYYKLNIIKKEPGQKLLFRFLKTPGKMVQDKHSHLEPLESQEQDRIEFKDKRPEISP
# In short: as §1
# [16] = target: T11, ELF5 (Homo sapiens, UniProt Q9UKW6-2 1-255); settings: protein: recombinant; tags: N-terminal GST; dsDNA, one strand shown
# T11 sequence: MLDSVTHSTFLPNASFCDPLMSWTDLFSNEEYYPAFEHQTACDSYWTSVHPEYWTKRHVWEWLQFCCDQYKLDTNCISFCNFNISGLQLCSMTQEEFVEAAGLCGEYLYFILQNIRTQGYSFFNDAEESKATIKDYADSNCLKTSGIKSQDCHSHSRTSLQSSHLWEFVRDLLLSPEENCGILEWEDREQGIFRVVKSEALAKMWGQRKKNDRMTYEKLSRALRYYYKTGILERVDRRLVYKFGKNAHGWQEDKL
# In short: as §1
# [17] = target: T12, ETV3 (Homo sapiens, UniProt P41162-2 1-143); settings: protein: recombinant; tags: N-terminal GST; dsDNA, one strand shown
# T12 sequence: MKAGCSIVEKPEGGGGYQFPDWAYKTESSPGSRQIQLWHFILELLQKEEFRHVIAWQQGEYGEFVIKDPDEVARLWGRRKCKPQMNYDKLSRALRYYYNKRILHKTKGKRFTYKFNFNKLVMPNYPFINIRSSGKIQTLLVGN
# In short: as §1
# [18] = target: ETV6 (Homo sapiens, UniProt P41212 1-452); settings: protein: recombinant; tags: N-terminal GST; dsDNA, one strand shown
# ETV6, sequence (P41212 whole entry): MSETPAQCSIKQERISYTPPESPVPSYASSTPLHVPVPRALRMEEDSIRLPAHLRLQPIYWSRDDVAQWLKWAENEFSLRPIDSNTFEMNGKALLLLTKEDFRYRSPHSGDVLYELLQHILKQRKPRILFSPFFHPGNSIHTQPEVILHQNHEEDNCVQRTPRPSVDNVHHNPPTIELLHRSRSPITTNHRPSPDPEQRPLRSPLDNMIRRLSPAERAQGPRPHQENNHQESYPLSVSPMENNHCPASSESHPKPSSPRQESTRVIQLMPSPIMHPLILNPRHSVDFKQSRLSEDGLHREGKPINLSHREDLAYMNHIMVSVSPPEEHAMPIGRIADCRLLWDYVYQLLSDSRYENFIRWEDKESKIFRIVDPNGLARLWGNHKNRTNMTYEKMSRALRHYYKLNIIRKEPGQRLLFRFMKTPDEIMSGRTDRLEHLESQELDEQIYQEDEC
# In short: as §1
sequence,measurement,setting,value
TAGTTC,binding signal,[1],"1.28 fold enrichment (6-mer frequency, TF over GST control)"
same,binding signal,[2],"1.41 fold enrichment (6-mer frequency, TF over GST control)"
same,binding signal,[3],"1.45 fold enrichment (6-mer frequency, TF over GST control)"
same,binding signal,[4],"1.47 fold enrichment (6-mer frequency, TF over GST control)"
same,binding signal,[5],"1.43 fold enrichment (6-mer frequency, TF over GST control)"
same,binding signal,[6],"1.49 fold enrichment (6-mer frequency, TF over GST control)"
same,binding signal,[7],"1.4 fold enrichment (6-mer frequency, TF over GST control)"
same,binding signal,[8],"1.49 fold enrichment (6-mer frequency, TF over GST control)"
same,binding signal,[9],"1.23 fold enrichment (6-mer frequency, TF over GST control)"
same,binding signal,[10],"1.4 fold enrichment (6-mer frequency, TF over GST control)"
same,binding signal,[11],"1.29 fold enrichment (6-mer frequency, TF over GST control)"
same,binding signal,[12],"1.44 fold enrichment (6-mer frequency, TF over GST control)"
same,binding signal,[13],"1.43 fold enrichment (6-mer frequency, TF over GST control)"
same,binding signal,[14],"1.5 fold enrichment (6-mer frequency, TF over GST control)"
same,binding signal,[15],"1.31 fold enrichment (6-mer frequency, TF over GST control)"
same,binding signal,[16],"1.41 fold enrichment (6-mer frequency, TF over GST control)"
same,binding signal,[17],"1.49 fold enrichment (6-mer frequency, TF over GST control)"
same,binding signal,[18],"1.41 fold enrichment (6-mer frequency, TF over GST control)"
